Data on eight compounds can be found in PubChem BioAssay (Tox21).

A short description of experiment [1]: Nuclear factor erythroid 2-related factor 2/antioxidant responsive element (Nrf2/ARE) small molecule agonists: luciferase reporter gene qHTS assay in human keratinocytes (AID 1919969). Note: nearly all actives have a fitted effect of over 35% in size. Note: potency is the fitted concentration of half-maximal effect.
Experiment [2] addresses Gonadotropin-releasing hormone receptor (Homo sapiens) (UniProt P30968). Briefly: Human gonadotropin-releasing hormone receptor (GnRHR) small molecule agonists, calcium flux assay in GnRHR-HEK293 cells (AID 1920063). Note: nearly all actives have a fitted effect of over 35% in size. In a few lines:
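HEK293 cells stably expressing human GnRHR were dye-loaded for 1 h at 37 C. Compound was added in agonist mode and fluorescence (Ex/Em 480/540) recorded kinetically for 3 min. Fifteen concentrations, triplicates.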
Background: Calcium assays in cells follow changes in intracellular calcium, usually with a dye or a luminescent sensor.

The target of experiment [3] is KiSS-1 receptor (Homo sapiens) (UniProt Q969F8). Briefly: Human kisspeptin (KISS1R) small molecule agonists, calcium flux assay in KISS1R-HEK293 cells (AID 1920064; active = well fitted activation curve with a large enough effect in the repeat runs). In a few lines: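 HEK293 cells stably expressing human KISS1R were loaded with calcium dye for 1 h at 37 C, then given compound; fluorescence (Ex/Em 480/540) was read kinetically for 3 min. Fifteen concentrations, triplicate.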

Experiment [4] can be described thus: G protein-coupled receptor (GPCR) small molecule agonists, calcium flux assay: HEK293 wild type cell line counter screen (AID 1920065). The gist of the method:
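Wild-type HEK293 cells plated 18 h, loaded with calcium dye 1 h at 37 C, then compounds added in agonist mode (ATP as positive control). Kinetic fluorescence Ex/Em 480/540 recorded 3 min at 1 sec intervals; 15 concentrations, triplicate.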

Experiment [5] can be described thus: p53 small molecule agonists, cell-based qHTS assay with human liver microsomes (AID 1963577).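 Note: p53 response element beta-lactamase reporter cells with liver microsomes plus NADPH.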 The gist of the method: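 16 h, 37 C exposure of p53RE-bla cells to compounds with human liver microsomes and NADPH (0.5 mg/mL final each); detection via LiveBLAzer mixture, 2 h dark at room temperature.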
For orientation: In qHTS, concentration-response curves come from the screen itself.

Experiment [6] in a line: p53 small molecule agonists, cell-based qHTS assay with rat liver microsomes (AID 1963578). In a few lines: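 With rat liver microsomes and NADPH present (0.5 mg/mL final each), p53RE-bla cells are treated with compound for 16 h at 37 C. LiveBLAzer detection mixture is then applied for 2 h at room temperature in the dark.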
A short description of experiment [7]: p53 small molecule agonists, cell-based qHTS assay with rat liver microsomes: qHTS cell viability counter screen (AID 1963580). Note: nearly all actives have a fitted effect of over 45% in size. Note: potency is the fitted concentration of half-maximal effect. In a few lines: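 HCT-116 p53RE-bla, 4,000 cells/well, 5 h pre-incubation; cpd + rat liver microsomes 0.5 mg/mL + NADPH 0.5 mg/mL (final); 16 h, 37 C; CellTiter-Glo, 30 min RT; luminescence.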
Experiment [8] in a line: p53 small molecule agonists, cell-based qHTS assay: qHTS cell viability counter screen (AID 1963581). Note: nearly all actives have a fitted effect of over 45% in size. In a few lines:
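p53RE-bla HCT-116 cells, compounds added 5 h after plating and incubated 16 h at 37 C. Cytotoxicity measured in the same wells as intracellular ATP by CellTiter-Glo luminescence after 30 min at room temperature.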

Experiment [9] can be described thus: p53 small molecule agonists, cell-based qHTS assay (AID 1963582; active = well fitted activation curve with a large enough effect in the signal ratio in the repeat runs, not every such curve was filed as active; the % refers to the signal ratio). The gist of the method: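 p53RE-bla reporter cells, compounds added in DMSO after 5 h plating, incubated 16 h at 37 C. Beta-lactamase read via 2 h room-temperature LiveBLAzer B/G FRET substrate, fluorescence intensity.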
Experiment [10] deals with 5-hydroxytryptamine receptor 2A (Homo sapiens) (UniProt P28223). Briefly: 5-hydroxytryptamine receptor 2A (HTR2A) small molecule antagonists, cell-based qHTS assay (AID 1963586). Note: nearly all actives have a fitted effect of over 45% in size. Note: potency is the fitted concentration of half-maximal effect. In a few lines: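 Antagonist-mode intracellular calcium assay: DOI (4 nM) added after 5 min compound pre-incubation at room temperature to dye-loaded HTR2A-CHO cells. Fluorescence followed for 3 min, sampled every second.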

Experiment [11] has the same target. Briefly: 5-hydroxytryptamine receptor 2A (HTR2A) small molecule agonists, cell-based qHTS assay (AID 1963587). Note: nearly all actives have a fitted effect of over 30% in size. In a few lines: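 Kinetic calcium-flux fluorescence (2 min, 1 sec intervals) after compound addition in agonist mode. HTR2A-CHO cells were cultured 18 h, then dye-loaded 1 h at 37 C.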
In experiment [12] the target is Muscarinic acetylcholine receptor M1 (Homo sapiens) (UniProt P11229). Briefly: Cholinergic receptor muscarinic 1 (CHRM1) small molecule antagonists, cell-based qHTS assay (AID 1963588). Note: nearly all actives have a fitted effect of over 40% in size. In a few lines:
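CHRM1-CHO calcium-flux assay, antagonist mode. Cells were seeded 18 h, dye-loaded 1 h at 37 C and given compound for 5 min at RT, then acetylcholine was added at 50nM. FDSS fluorescence was read 3 min; 15 concentrations, three runs.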

For experiment [13] the target is unchanged. Briefly: Cholinergic receptor muscarinic 1 (CHRM1) small molecule agonists, cell-based qHTS assay (AID 1963589). Note: nearly all actives have a fitted effect of over 35% in size. In a few lines: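 CHO cells stably expressing human CHRM1 were loaded with calcium dye for 1 h at 37 C, then compound was added in agonist mode. Intracellular calcium fluorescence was followed kinetically at 1 s intervals. Fifteen concentrations were tested in three independent runs.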

The nature of experiment [14]: cAMP Responsive Elements (CRE) small molecule agonists, cell-based qHTS assay (AID 1963590). In a few lines:
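CRE-bla HEK 293T cells, 2,000/well in DMEM with 10% dialyzed FBS and 25 mM HEPES, pre-incubated 18 h at 37 C, then exposed to compound 3 h at 37 C. Beta-lactamase reporter read with LiveBLAzer B/G FRET substrate after 2 h at room temperature.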

The nature of experiment [15]: cAMP Responsive Elements (CRE) small molecule antagonists, cell-based qHTS assay (AID 1963591; active = well fitted inhibition curve with a large enough effect in the signal ratio in the repeat runs, not every such curve was filed as active; the % refers to the signal ratio). In a few lines:
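CRE-bla HEK293T cells plated 18 h, then given compound plus NKH477 at 0.25 uM final for 3 h at 37C. Beta-lactamase reporter read with LiveBLAzer B/G FRET substrate after 2 h at room temperature.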

For experiment [16], the target named is D(2) dopamine receptor (Homo sapiens) (UniProt P14416). The experiment in a line: Dopamine D2 receptor (DRD2) small molecule agonists, cell-based qHTS assay (AID 1963594). Note: nearly all actives have a fitted effect of over 35% in size. The gist of the method: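 cAMP accumulation in DRD2-HEK293 cells measured by HTRF after 1 h detection; compounds added 10 min before NKH477 (200nM […]) forskolin-analogue stimulation, 30 min at room temperature, with Ro20-1724 present at 0.1 mM final.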

The target is the same in experiment [17]. The experiment in a line: Dopamine D2 receptor (DRD2) small molecule antagonists, cell-based qHTS assay (AID 1963595; active = well fitted inhibition curve with a large enough effect in the signal ratio in the repeat runs, with a control signal flat; the % refers to the signal ratio; note: potency is the fitted concentration of half-maximal effect). The gist of the method:
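DRD2-HEK293; 0.1 mM Ro20-1724; cpd 10 min RT; NKH477 200 nM + quinpirole 12 nM, 30 min RT; HTRF cAMP (cAMP-d2/anti-cAMP cryptate), 665/620 nm ratio after 1 h.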

In experiment [18] the target is Beta-2 adrenergic receptor (Homo sapiens) (UniProt P07550). Briefly: Adrenergic beta2 receptor (ADRB2) small molecule antagonists, cell-based qHTS assay (AID 1963592). Note: nearly all actives have a fitted effect of over 50% in size. Note: potency is the fitted concentration of half-maximal effect. The gist of the method:
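Cells (CHO, stable ADRB2 overexpression) incubated 18-20hr at 37C; compounds added from DMSO; agonist mix (1nM isoproterenol, 100uM IBMX, 25uM Ro-20-1724) added; 0.5hr RT; d2-cAMP and anti-cAMP-cryptate added; 1hr RT; 665/615 nm read.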

The nature of experiment [19]: p53 small molecule agonists, cell-based qHTS assay with human liver microsomes: qHTS cell viability counter screen (AID 1963579). Note: nearly all actives have a fitted effect of over 45% in size. Note: potency is the fitted concentration of half-maximal effect. The gist of the method:
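In this multiplexed counter screen, the reporter plates were subsequently treated with CellTiter-Glo so that cell viability, reflected by luminescence, could be recorded for p53RE-bla cells dosed 16 h with compounds under microsomal activation (HLM and NADPH).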

Experiment [20] addresses Beta-2 adrenergic receptor (Homo sapiens) (UniProt P07550). Briefly: Adrenergic beta2 receptor (ADRB2) small molecule agonists, cell-based qHTS assay (AID 1963593).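 Note: CHO cells stably overexpressing human ADRB2.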 In a few lines:
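CHO cells stably over-expressing ADRB2 were plated overnight at 37C, then dosed with compounds plus a stimulation mix containing 100uM IBMX and 25uM Ro-20-1724 for 0.5hr at room temperature. cAMP was measured by HTRF competition, 1hr.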

Results filed as inconclusive are left out. Activity calls are given as the source filed them. Unless noted, calls come from the whole dose curve.

Sequence of KiSS-1 receptor (Homo sapiens) (Q969F8 whole entry, looked up): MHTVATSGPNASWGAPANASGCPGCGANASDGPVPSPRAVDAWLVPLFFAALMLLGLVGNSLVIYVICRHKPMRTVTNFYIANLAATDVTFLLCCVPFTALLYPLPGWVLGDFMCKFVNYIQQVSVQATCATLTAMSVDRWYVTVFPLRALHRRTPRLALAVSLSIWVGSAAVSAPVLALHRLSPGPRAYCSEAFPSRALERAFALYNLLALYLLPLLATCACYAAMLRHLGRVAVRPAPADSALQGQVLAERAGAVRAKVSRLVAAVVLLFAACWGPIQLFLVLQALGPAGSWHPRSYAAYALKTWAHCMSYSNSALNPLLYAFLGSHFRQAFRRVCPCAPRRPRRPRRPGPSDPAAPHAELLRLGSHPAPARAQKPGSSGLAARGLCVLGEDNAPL
Sequence of Gonadotropin-releasing hormone receptor (Homo sapiens) (P30968 whole entry, looked up): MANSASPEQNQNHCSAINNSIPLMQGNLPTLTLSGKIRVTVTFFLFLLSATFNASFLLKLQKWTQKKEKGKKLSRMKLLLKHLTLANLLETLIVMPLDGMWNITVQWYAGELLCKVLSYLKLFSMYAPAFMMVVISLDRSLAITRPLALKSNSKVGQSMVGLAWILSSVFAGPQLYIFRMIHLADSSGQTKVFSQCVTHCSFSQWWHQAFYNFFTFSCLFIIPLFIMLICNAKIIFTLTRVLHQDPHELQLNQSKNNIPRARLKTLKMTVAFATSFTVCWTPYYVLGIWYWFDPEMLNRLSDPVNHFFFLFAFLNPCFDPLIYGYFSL
Sequence of 5-hydroxytryptamine receptor 2A (Homo sapiens) (P28223 whole entry, looked up): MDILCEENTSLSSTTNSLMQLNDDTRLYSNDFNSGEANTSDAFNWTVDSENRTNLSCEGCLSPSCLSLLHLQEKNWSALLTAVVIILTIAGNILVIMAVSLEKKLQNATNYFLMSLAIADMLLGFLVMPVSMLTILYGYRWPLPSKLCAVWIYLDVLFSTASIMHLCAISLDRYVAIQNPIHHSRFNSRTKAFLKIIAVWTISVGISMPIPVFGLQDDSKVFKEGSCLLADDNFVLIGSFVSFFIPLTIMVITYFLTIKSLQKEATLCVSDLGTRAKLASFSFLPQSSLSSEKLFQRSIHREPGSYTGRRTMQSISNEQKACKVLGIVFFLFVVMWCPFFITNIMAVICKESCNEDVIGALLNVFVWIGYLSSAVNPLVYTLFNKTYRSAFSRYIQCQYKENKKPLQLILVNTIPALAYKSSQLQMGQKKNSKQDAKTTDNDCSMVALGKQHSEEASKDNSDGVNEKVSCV
Sequence of D(2) dopamine receptor (Homo sapiens) (P14416 whole entry, looked up): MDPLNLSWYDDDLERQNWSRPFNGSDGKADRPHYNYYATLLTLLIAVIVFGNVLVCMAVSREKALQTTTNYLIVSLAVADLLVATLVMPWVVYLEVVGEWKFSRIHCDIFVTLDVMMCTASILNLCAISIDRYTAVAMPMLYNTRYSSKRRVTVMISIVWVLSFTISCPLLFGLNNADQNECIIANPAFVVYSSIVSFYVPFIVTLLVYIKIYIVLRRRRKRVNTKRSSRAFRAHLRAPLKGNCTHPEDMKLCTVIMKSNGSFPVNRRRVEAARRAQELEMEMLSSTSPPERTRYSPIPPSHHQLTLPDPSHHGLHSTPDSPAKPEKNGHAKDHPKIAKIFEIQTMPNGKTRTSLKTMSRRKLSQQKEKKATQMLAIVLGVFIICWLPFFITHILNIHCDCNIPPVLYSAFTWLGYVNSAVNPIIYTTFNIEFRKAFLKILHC
Sequence of Beta-2 adrenergic receptor (Homo sapiens) (P07550 whole entry, looked up): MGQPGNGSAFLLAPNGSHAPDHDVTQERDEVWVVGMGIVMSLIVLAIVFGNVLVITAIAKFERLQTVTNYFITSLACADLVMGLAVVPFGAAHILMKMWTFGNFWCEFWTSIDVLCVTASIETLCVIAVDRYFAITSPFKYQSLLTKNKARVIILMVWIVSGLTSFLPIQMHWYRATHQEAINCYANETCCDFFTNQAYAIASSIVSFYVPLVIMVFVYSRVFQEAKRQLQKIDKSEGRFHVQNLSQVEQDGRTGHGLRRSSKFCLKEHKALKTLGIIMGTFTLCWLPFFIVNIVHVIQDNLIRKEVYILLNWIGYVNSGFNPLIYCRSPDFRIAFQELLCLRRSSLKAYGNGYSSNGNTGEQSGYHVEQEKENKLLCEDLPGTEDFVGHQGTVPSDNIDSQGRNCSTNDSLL
Sequence of Muscarinic acetylcholine receptor M1 (Homo sapiens) (P11229 whole entry, looked up): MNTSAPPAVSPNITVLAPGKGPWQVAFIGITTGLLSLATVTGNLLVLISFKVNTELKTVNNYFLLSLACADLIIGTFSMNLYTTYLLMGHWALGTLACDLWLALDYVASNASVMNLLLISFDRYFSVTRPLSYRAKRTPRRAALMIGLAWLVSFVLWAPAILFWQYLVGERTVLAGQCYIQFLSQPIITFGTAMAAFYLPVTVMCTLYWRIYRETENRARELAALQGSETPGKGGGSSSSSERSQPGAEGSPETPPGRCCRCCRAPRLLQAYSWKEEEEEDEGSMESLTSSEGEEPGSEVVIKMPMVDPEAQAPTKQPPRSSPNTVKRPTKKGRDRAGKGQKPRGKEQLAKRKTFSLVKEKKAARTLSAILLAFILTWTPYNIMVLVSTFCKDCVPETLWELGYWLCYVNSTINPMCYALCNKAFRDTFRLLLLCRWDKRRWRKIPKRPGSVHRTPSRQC

For the compound `CC(=O)Oc1ccc([N+](=O)[O-])cc1CCl`, the Potency in experiment [1] is 27.3 µM (active). Further, the Potency result in experiment [2], in experiment [3], in experiment [4], in experiment [5], in experiment [6] and in [7] was “inactive” in each case. For the same compound, the Potency result in experiment [8], in experiment [9], in experiment [10], in experiment [11], in experiment [12] and in experiment [13] was “inactive” each time. Also, the Potency entry in experiment [14], in experiment [15], in experiment [16] and in experiment [17] was “inactive” each time.
`CCN(CC)C(=O)c1cc(S(=O)(=O)Cc2ccccc2)c(N2CCC(c3ccccc3)CC2)cc1N(CC)CCN(C)C`: the Potency entry in experiment [1], in experiment [2], in experiment [3], in experiment [4], in experiment [5] and in [6] was “inactive” each time. Also, the Potency entry in experiment [7], in [8], in experiment [13] and in experiment [16] was “inactive” in each case. Further, the figures for the Potency in experiment [18] and in experiment [17] were 24.1 µM (active) and 21.4 µM (active), respectively.
Consider `O=S(=O)(c1ccc(OCc2ccccc2)cc1)c1ccccc1O`, for which the Potency entry in experiment [1], in experiment [2], in experiment [3], in experiment [4], in experiment [5] and in [6] was “inactive” throughout. Further, the Potency result in experiment [8], in experiment [11], in experiment [12], in experiment [13], in [15] and in experiment [16] was “inactive” each time. Further, the Potency in experiment [10] was 0.594 µM (active); in experiment [17] it was 61.1 µM (active).
For the compound `O=C(/C=C/c1ccc([N+](=O)[O-])cc1)c1ccccc1`, the figures for the Potency in experiment [1] and in experiment [7] were 54.6 µM (active) and 20.5 µM (active), respectively. The Potency result in experiment [2], in [3], in [4], in experiment [5], in experiment [19] and in [8] was “inactive” in each case. Further, the Potency entry in experiment [9], in [10], in experiment [11], in [12], in experiment [13] and in [18] was “inactive” throughout. Moreover, the Potency result in experiment [16] was “inactive”.
In the case of `CCc1cc(Cc2cc(CC)c(N)c(CC)c2)cc(CC)c1N`, the Potency entry in [1], in experiment [2], in experiment [3], in [4], in [5] and in experiment [6] was “inactive” in each case. The Potency result in experiment [10], in [11], in experiment [12], in [13], in experiment [14] and in [15] was “inactive” each time. For the same compound, the Potency in experiment [19] was 40.8 µM (active).
Regarding `CCCCc1ccc2nc(NC(=O)OC)[nH]c2c1`, in experiment [1], the Potency was 4.22 µM (active). Moreover, the Potency entry in [2], in experiment [3], in experiment [4], in experiment [5], in experiment [6] and in [10] was “inactive” throughout. Moreover, the Potency entry in experiment [11], in experiment [12], in experiment [13], in [15], in experiment [18] and in experiment [20] was “inactive” throughout. The Potency result in [16] and in experiment [17] was “inactive” throughout.
In the case of `CC1=C(/C=C/C(C)=C/C=C/C(C)=C/C=O)C(C)(C)CCC1`, the Potency in experiment [1] is 27.1 µM (active). Moreover, the Potency entry in [2], in experiment [3], in experiment [4], in experiment [5], in experiment [6] and in experiment [10] was “inactive” in each case. The Potency entry in experiment [11], in experiment [12], in experiment [13], in [18], in experiment [20] and in experiment [16] was “inactive” throughout. Also, the Potency entry in [17] is “inactive”.
On to `CCN(CC)c1ccc(C(=C2C=CC(=[N+](CC)CC)C=C2)c2cc(S(=O)(=O)O)ccc2S(=O)(=O)[O-])cc1`, for which the Potency result in experiment [1], in experiment [2], in [3], in experiment [4], in experiment [5] and in [6] was “inactive” throughout. Besides, the Potency result in [19], in [9], in experiment [10], in experiment [11], in experiment [12] and in [13] was “inactive” each time. Also, the Potency result in experiment [14] and in [15] was “inactive” each time.
